These results are taken from PubChem BioAssay (NCI).

Structures are written as SMILES. The panel holds about 83,000 compounds, 20% with a hit somewhere; the sample as a whole holds those more often.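 The test compound was applied at a single concentration to cells in 96-well plates for 48 hours, and percent growth was recorded.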 Activity calls are given as the source filed them.

The experiment has as its system OVCAR-8 ovarian. In words: NCI-60 one-dose screen, 48 h (100 = growth as untreated, 0 = no growth, -100 = all killed). The following applies: 10 µM unless noted. The protocol:
Growth inhibition of the OVCAR-8 human tumor cell line is measured as a screen for anti-cancer activity. Cells are grown in 96 well plates and exposed to the test compound for 48 hours. Compounds are tested at a single concentration, which is 10^-5 M for most compounds. The reported endpoint is percent growth (GI% or GIPRCNT), where numbers from 0 - 100% represent growth inhibition, and numbers from -100% - 0 represent cell death. For example, a value of 40 represents 60% growth inhibition. A value of 0 means no net growth occurred over the course of the experiment. A value of -40 indicates 40% of cells at the beginning of the experiment died by the end of the experiment. A value of -100 means all cells are dead at the end of the experiment.
NCI-60 Human Tumor Cell Lines Screen was performed using the standard one-dose NCI protocol, which is described in more detail at https://dtp.cancer.gov/discovery_development/nci-60/default.htm.
Compounds with GIPRCNT values below 10 were considered active. Activity score was based on GIPRCNT using the following formula: […]
Score is 0 for GIPRCNT values of 100 or above, 50 for GIPRCNT values of 0, and 100 for GIPRCNT values of -100.
Take `CCCCNc1nnc2n(Cc3ccccc3)c(=O)c3c4c(sc3n12)CCCC4`: the growth is 46.2% (inactive).

For `CN1C(=O)/C(=C2\SC(=Nc3ccccc3)N(Nc3ccccc3)C2=O)c2ccccc21`, the growth is 102% (inactive).

On to `COc1ccc(/C=C/c2ccc3ccccc3n2)c(OC)c1`, for which the growth is 92.5% (inactive).

As to `COc1ccc(/C=C/C(=O)c2cc3c(N)c(C(=O)Nc4cccc(Cl)c4C)sc3nc2C)cc1`, the growth was -8.6% (active).

On to `COc1ccc(C2CC(c3cc(OC)c(OC)c(OC)c3)=NO2)cc1OCCCCOc1cc2c(cc1OC)C(=O)N1CCC[C@H]1C=N2` (stereo not given in full), for which the growth is 26.1% (inactive).

For `O=[N+]([O-])c1cc(NS(=O)(=O)c2ccccc2)ccc1NS(=O)(=O)c1ccccc1`, the growth is 93% (inactive).

With `Cc1ccc2c(-n3nc(C#N)c(C#N)c3N)cc(=O)[nH]c2c1`, the growth is 85.9% (inactive).

For `NC(=O)c1c(NC(=O)c2cccs2)sc2c1CCC(=O)C2`, the growth was 21.2% (inactive).

As for `CC1=C(C(=O)Nc2nc(-c3ccc(Cl)cc3)cs2)[C@H](c2ccc(O)cc2)NC(=O)N1`, the growth is 105% (inactive).

`C[C@]1(O)CC(=O)[C@]2(O)C3=C(C=C[C@]2(O)C1)C(=O)c1c(O)cccc1C3=O`: the growth was -12.6% (active).

Turning to `CN1CCN(C(=S)SCCCCOc2cc(=O)oc3ccccc23)CC1`, the growth was 78.4% (inactive).

For `OCCNCCNC(Cc1ccc(Cl)cc1)c1ccccc1` (stereo not given), the growth is 101% (inactive).

For `CC(=O)/C(=C/c1ccc([N+](=O)[O-])cc1)C(=O)c1ccccc1`, the growth is 94.4% (inactive).

As for `CCCn1nc(C(=O)N(C)Cc2ccccc2)c2c1CCC(N1CCc3ccccc31)C2` (stereo not given), the growth is 93.4% (inactive).

As for `N=c1c(S(=O)(=O)c2ccccc2)cc2c(=O)n3ccccc3nc2n1CC1CCCO1` (stereo not given), the growth was 116% (inactive).

Take `CC1(C)CC(=O)c2c(nn(-c3ccc(Br)cc3)c2-c2cn(-c3ccccc3)nc2-c2cccnc2)C1`: the growth was 97.6% (inactive).

On to `CCNC(=O)Oc1ccc(/C(=C(/C)Cc2ccc(OC)cc2)c2ccc(OCCN3CCCCC3)cc2)cc1`, for which the growth was 81.8% (inactive).

Regarding `COc1cc2nc3sc(C(=O)Nc4ccc(C(=O)OC(C)C)cc4)c(C(=O)Nc4ccc(Cl)cc4C)n3c(=O)c2cc1OC`, the growth was 35.4% (inactive).

As to `COc1cc(/C=C/C(=O)/C=C(O)/C=C/c2ccc(OC(=O)C34CC5CC(CC(C5)C3)C4)c(OC)c2)ccc1OC(=O)C12CC3CC(CC(C3)C1)C2`, the growth is 104% (inactive).

Turning to `COc1ccc(/C=C2\COc3ccc(O)cc3C2=O)cc1`, the growth is 95.3% (inactive).

On to `COc1ccc2cc(-c3ccnc4c(N=Nc5ccc(Cl)cc5)c(N)nn34)ccc2c1`, for which the growth was 93.9% (inactive).

For the compound `O=C(Nc1cnc(Nc2ccc(N3CCOCC3)nc2)nc1Oc1ccc(C(F)(F)F)cc1)c1ccncc1`, the growth is 86.6% (inactive).

As for `CCN(CC)CCN1C(=O)c2c(c(C)c3c(oc4ccc(O)cc43)c2C)C1=O`, the growth was -5.2% (active).

Turning to `C/C(=N\O)c1ccc(NC(=O)CSc2nnc(-c3cc(-c4ccc(S(N)(=O)=O)cc4)nc4ccccc34)n2-c2ccccc2)cc1`, the growth was 59.4% (inactive).

As to `O=C(C1=Cc2cc3ccccc3n2Cc2cnnn21)c1ccc(O)cc1`, the growth is 64.8% (inactive).

Regarding `CCOC(=O)c1c(C)nc2ccccc2c1/C=C/c1ccccc1`, the growth was 53.8% (inactive).

For the compound `Cc1cccc[n+]1C1c2ccccc2-c2ccccc21`, the growth was 96.6% (inactive).

Turning to `O=C(N/N=C\c1cccc([N+](=O)[O-])c1)N/N=C/c1cccc([N+](=O)[O-])c1`, the growth was 101% (inactive).

As for `CCN1C(=O)N(CC)C2C1NN=c1s/c(=C\c3cnc(C)n3C)c(=O)n12` (stereo not given), the growth is 14.8% (inactive).

Take `COC1=C(C)C(=O)N2[C@@H]1[C@H](c1ccccc1)OC21C=CC(=O)C=C1`: the growth was 19.4% (inactive).

Regarding `CC(C)CCN(CCC(C)C)CC(O)c1cc2c(c3ccccc13)CCCC2` (stereo not given), the growth is 81.6% (inactive).

In the case of `O=C(/C=C/c1cccc(Cl)c1Cl)Nc1ncc(Cc2ccccc2Cl)s1`, the growth was 73.6% (inactive).

`COc1cccc(-c2cc(-c3cccc(Cl)c3)c(C#N)c(=O)[nH]2)c1`: the growth was 89.6% (inactive).

`CC(=O)ON1CCCC(P(=O)(OCCSC(=O)C(C)(C)C)OCCSC(=O)C(C)(C)C)C1=O` (stereo not given): the growth is 10.7% (inactive).

`Cc1ccccc1Nc1cc(O)c2c(=O)cc(-c3ccccc3)oc2c1`: the growth is 52.5% (inactive).

As for `COC(=O)c1cc(Br)ccc1O`, the growth was 103% (inactive).

For `Cc1ccc(Cl)cc1NC(=O)c1sc2nc3c(cc2c1N)C(=O)CCC3`, the growth is 90% (inactive).

For the compound `CNC1=C([N+](=O)[O-])C(c2ccc(OC)cc2)C(C#N)=C(c2cccs2)O1` (stereo not given), the growth was 103% (inactive).

Take `COc1ccc(/C=C(/c2ccccc2)[N+](=O)[O-])c(OC)c1`: the growth was 15.8% (inactive).

As to `C=C(CNCCO)[C@@H]1CC[C@]2(CO)CC[C@]3(C)[C@H](CC[C@@H]4[C@@]5(C)CCC(N)C(C)(C)[C@@H]5CC[C@]43C)[C@@H]12` (stereo not given in full), the growth was 36.8% (inactive).
